This note sets out measurements from PubChem BioAssay AID1671192 (National Center for Advancing Translational Sciences (NCATS), 2021).

Records with an inconclusive call do not appear. A number with no mark means an inactive call. Calls come from the whole dose curve; as a rule, active = well fitted curve in the direction sought with a large enough effect; inconclusive = small, poorly fitted or top-dose-only effect, or another doubt; inactive = no such curve, though single readings can be large or run the other way.

Polyunsaturated fatty acid lipoxygenase ALOX15 (Homo sapiens), sequence (P16050 whole entry, looked up): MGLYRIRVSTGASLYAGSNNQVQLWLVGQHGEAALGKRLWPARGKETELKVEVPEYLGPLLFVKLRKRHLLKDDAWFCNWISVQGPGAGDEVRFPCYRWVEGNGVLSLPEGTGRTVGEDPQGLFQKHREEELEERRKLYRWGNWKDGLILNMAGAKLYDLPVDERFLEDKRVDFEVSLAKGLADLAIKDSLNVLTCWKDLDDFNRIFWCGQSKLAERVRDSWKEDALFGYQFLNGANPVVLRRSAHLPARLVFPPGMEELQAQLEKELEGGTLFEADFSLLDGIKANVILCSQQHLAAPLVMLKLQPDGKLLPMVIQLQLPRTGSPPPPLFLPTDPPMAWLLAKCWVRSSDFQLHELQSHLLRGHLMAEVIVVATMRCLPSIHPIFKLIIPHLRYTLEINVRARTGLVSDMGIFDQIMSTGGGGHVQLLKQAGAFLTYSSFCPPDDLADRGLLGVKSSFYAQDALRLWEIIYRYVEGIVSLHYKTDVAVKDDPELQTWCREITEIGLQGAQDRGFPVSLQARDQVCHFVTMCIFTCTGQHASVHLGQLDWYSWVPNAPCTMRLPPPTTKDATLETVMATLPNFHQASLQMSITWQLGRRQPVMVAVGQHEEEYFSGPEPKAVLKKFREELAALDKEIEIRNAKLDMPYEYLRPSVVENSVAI

The target in the experiment is Polyunsaturated fatty acid lipoxygenase ALOX15 (Homo sapiens) (UniProt P16050). In words: Counterscreen qHTS for inhibitors of human arachidonate 12S-lipoxygenase (ALOX12): ALOX15 Assay. Note: 0% is about no effect. As to conditions: purified ALOX15 enzyme activity; series mostly up to 110 µM; activity change, negative = inhibition: at the top concentration. Summed up:
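Xylenol orange–ferric complex formation, read as the 573 nm to 405 nm absorbance ratio, tracks product from 50 uM arachidonic acid turned over for 30 min at RT. Enzyme is 40 nM ALOX15, pH 7.5 HEPES buffer, compound-preincubated 15 min.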
With `O=C(c1ccncc1)N1CCN(c2ccc(Cl)nn2)C(=O)C1`, the “activity change, negative = inhibition” value was -6.67% [at 146 µM]. Then `COc1ccc(N2CC3CCC(C2)N3Cc2ccc(C#N)cc2)cc1`, with -3.16% [at 146 µM]. Consider `O=C1NCc2ccccc2CC12CCCN2Cc1cccc(O)c1` (centres undefined), for which the “activity change, negative = inhibition” value was -11.9% [at 146 µM]. As for `COc1ccc(-c2cc(C(=O)NC3CC3)c3c(C)nn(-c4ccccc4)c3n2)cc1`, the “activity change, negative = inhibition” value was -28.5%. Regarding `COc1ccc(CNc2ncnc3c2CN(C2CCCNCC2)C(=O)CN3C)cc1` (centres undefined), the “activity change, negative = inhibition” value is 8.84%. With `O=C1c2ccccc2CN1C1CCN(Cc2ccc(C(F)(F)F)cc2)CC1`, the “activity change, negative = inhibition” value was -7.82%.

Take `COc1cccc(N2C(=O)NC(=NC3CCCCC3)C23CCCN(Cc2cccnc2)C3)c1` (centres undefined): the “activity change, negative = inhibition” value is -1.65%. In the case of `CN1CC(=O)N(C2CCNCC2)Cc2c(NCCOc3ccccc3)ncnc21`, the “activity change, negative = inhibition” value was -4.67%. In the case of `Fc1ccc(CN2CCn3c(nnc3C3CCCNC3)C2)cc1` (centres undefined), the “activity change, negative = inhibition” value was -21.6% [at 146 µM].

Turning to `CCC(=O)N1Cc2ccccc2CC2(CCN(CC3CCNC3)C2)C1` (centres undefined), the “activity change, negative = inhibition” value is -13.1% [at 146 µM]. Regarding `CNCc1ccccc1OC(F)(F)F`, the “activity change, negative = inhibition” value is -10.2% [at 146 µM]. With `COc1ccc(CNc2ncnc3c2CN(C2CCCNC2)C(=O)CN3C)cc1OC` (centres undefined) the figure was 14.1%; with `CN1CC(=O)N(C2CCCNCC2)Cc2c(NCC(C)(C)C)ncnc21` (centres undefined), 12.5%. With `Cc1cc(Cl)ccc1-c1ccccc1CN` the figure was 12.3% [at 146 µM]; with `O=C1NC2(Cc3ccccc31)CN(C(=O)c1cccc3c1OC(F)(F)O3)C2`, -11.2%; with `Cc1ccc(CN2CC3(Cc4ccccc4NC3=O)C2)cc1`, 67.4% [at 146 µM]. With `O=C(C1CCCC1)N1Cc2ccccc2CC2(CCN(Cc3ccncc3)C2)C1` (centres undefined), the “activity change, negative = inhibition” value is -18%. With `CN1CC(=O)N(C2CCNC2)Cc2c(NCCc3cccc(F)c3)ncnc21` (centres undefined) the figure was -7.72%. With `NCc1ccc(-c2cc(C(F)(F)F)ccc2Cl)cc1` the figure was 81.7% [at 146 µM].
